# From the supplement of paper PMC4022240
# ± gives the standard deviation.
# T1: HaloTag-ATRX ADD domain (163-292)
# T1 chain: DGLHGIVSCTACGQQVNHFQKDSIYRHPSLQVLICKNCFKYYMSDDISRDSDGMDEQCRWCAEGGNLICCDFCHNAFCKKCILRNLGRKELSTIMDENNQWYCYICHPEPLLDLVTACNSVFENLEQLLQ
# Legend:
# Experiment in all cases: peptide microarray binding signal (635 nm), min-max normalized on array (fraction of array maximum); higher = stronger binding
# [1] = target: T1, HaloTag-ATRX ADD domain (163-292)
# Method: (§1)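 Histone 13-mer peptides were synthesized as cellulose conjugates with a C-terminal 20-atom PEG linker and printed in triplicate on nitrocellulose. The sequence given is the unmodified backbone; PTMs (Kme1/2/3, Kac, Sph/Tph, Rme/Rme2a/Rme2s, Rcit) are listed in the label and the 'peptide modifications' condition. Slides were probed at 4 °C for 1 h with biotin-labelled (HQ)5-HaloTag reader fusions (ATRX-ADD, ING2-PHD) then streptavidin-Alexa647, or with rabbit histone antibodies then anti-rabbit Alexa647. The mean 635 nm signal of the triplicate spots was scaled 0-1 between the lowest and highest values on each array.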
# [2] = target: HaloTag-ING2 PHD (mouse Ing2 200-280)
# Method: as §1
# [3] = target: anti-H3K4me3 antibody ab8580
# Method: as §1
# [4] = target: anti-H3K9me3 antibody ab8898
# Method: as §1
# [5] = peptide region: H2B 17-29, peptide modifications: H2BK23ac H2BK27ac, binder concentration: 1:2,000 dilution
# [6] = peptide region: H2B 17-29, peptide modifications: H2BK23ac H2BK27ac, binder concentration: 1:10,000 dilution
# [7] = peptide region: H3 1-13, peptide modifications: H3K4ac H3K9ac, binder concentration: 1:2,000 dilution
# [8] = peptide region: H3 1-13, peptide modifications: H3K4ac H3K9ac, binder concentration: 1:10,000 dilution
# [9] = peptide region: H2B 17-29, peptide modifications: H2BK24ac, binder concentration: 1:2,000 dilution
# [10] = peptide region: H2B 17-29, peptide modifications: H2BK24ac, binder concentration: 1:10,000 dilution
# [11] = peptide region: H2B 17-29, peptide modifications: H2BK23ac H2BK28ac, binder concentration: 1:2,000 dilution
# [12] = peptide region: H2B 17-29, peptide modifications: H2BK23ac H2BK28ac, binder concentration: 1:10,000 dilution
# [13] = peptide region: H2B 17-29, peptide modifications: H2BK28ac, binder concentration: 1:2,000 dilution
# [14] = peptide region: H2B 17-29, peptide modifications: H2BK28ac, binder concentration: 1:10,000 dilution
# [15] = peptide region: H3 1-13, peptide modifications: H3K4ac H3K9me2, binder concentration: 1:2,000 dilution
# [16] = peptide region: H3 1-13, peptide modifications: H3K4ac H3K9me2, binder concentration: 1:10,000 dilution
# [17] = peptide region: H3 1-13, peptide modifications: H3K4me1 H3K9ac, binder concentration: 1:2,000 dilution
# [18] = peptide region: H3 1-13, peptide modifications: H3K4me1 H3K9ac, binder concentration: 1:10,000 dilution
# [19] = peptide region: H3 1-13, peptide modifications: H3K4ac H3K9me1, binder concentration: 1:2,000 dilution
# [20] = peptide region: H3 1-13, peptide modifications: H3K4ac H3K9me1, binder concentration: 1:10,000 dilution
# [21] = peptide region: H2B 17-29, peptide modifications: H2BK27ac H2BK28ac, binder concentration: 1:2,000 dilution
# [22] = peptide region: H2B 17-29, peptide modifications: H2BK27ac H2BK28ac, binder concentration: 1:10,000 dilution
# [23] = peptide region: H3 1-13, peptide modifications: H3K4ac H3T6ph, binder concentration: 1:2,000 dilution
# [24] = peptide region: H3 1-13, peptide modifications: H3K4ac H3T6ph, binder concentration: 1:10,000 dilution
binder,measurement,setting,value
AVTKAQKKDGKKR [H2B 17-29 A V T K A Q Kac K D G Kac K R],peptide microarray binding signal,"[1]; peptide region: H2B 17-29, peptide modifications: H2BK23ac H2BK27ac, binder concentration: 50 nM",0.0053 ± 0.00061
same,peptide microarray binding signal,"[1]; peptide region: H2B 17-29, peptide modifications: H2BK23ac H2BK27ac, binder concentration: 500 nM",0.00781 ± 0.00049
same,peptide microarray binding signal,"[2]; peptide region: H2B 17-29, peptide modifications: H2BK23ac H2BK27ac, binder concentration: 10 nM",0.00722 ± 0.00015
same,peptide microarray binding signal,"[2]; peptide region: H2B 17-29, peptide modifications: H2BK23ac H2BK27ac, binder concentration: 100 nM",0.00751 ± 0.001
same,peptide microarray binding signal,[3]; [5],0.0021 ± 0.00039
same,peptide microarray binding signal,[3]; [6],0.000856 ± 8.9e-06
same,peptide microarray binding signal,[4]; [5],0.000604 ± 2e-05
same,peptide microarray binding signal,[4]; [6],0.000923 ± 9.6e-06
ARTKQTARKSTGG [H3 1-13 A R T Kac Q T A R Kac S T G G],peptide microarray binding signal,"[1]; peptide region: H3 1-13, peptide modifications: H3K4ac H3K9ac, binder concentration: 50 nM",0.0941 ± 0.064
same,peptide microarray binding signal,"[1]; peptide region: H3 1-13, peptide modifications: H3K4ac H3K9ac, binder concentration: 500 nM",0.0794 ± 0.02
same,peptide microarray binding signal,"[2]; peptide region: H3 1-13, peptide modifications: H3K4ac H3K9ac, binder concentration: 10 nM",0.0863 ± 0.014
same,peptide microarray binding signal,"[2]; peptide region: H3 1-13, peptide modifications: H3K4ac H3K9ac, binder concentration: 100 nM",0.099 ± 0.0066
same,peptide microarray binding signal,[3]; [7],0.047 ± 0.0095
same,peptide microarray binding signal,[3]; [8],0.139 ± 0.057
same,peptide microarray binding signal,[4]; [7],0.102 ± 0.0083
same,peptide microarray binding signal,[4]; [8],0.123 ± 0.018
AVTKAQKKDGKKR [H2B 17-29 A V T K A Q K Kac D G K K R],peptide microarray binding signal,"[1]; peptide region: H2B 17-29, peptide modifications: H2BK24ac, binder concentration: 50 nM",0.00295 ± 0.00019
same,peptide microarray binding signal,"[1]; peptide region: H2B 17-29, peptide modifications: H2BK24ac, binder concentration: 500 nM",0.00762 ± 0.00062
same,peptide microarray binding signal,"[2]; peptide region: H2B 17-29, peptide modifications: H2BK24ac, binder concentration: 10 nM",0.00609 ± 0.00052
same,peptide microarray binding signal,"[2]; peptide region: H2B 17-29, peptide modifications: H2BK24ac, binder concentration: 100 nM",0.0283 ± 0.032
same,peptide microarray binding signal,[3]; [9],0.0013 ± 8.9e-05
same,peptide microarray binding signal,[3]; [10],0.000742
same,peptide microarray binding signal,[4]; [9],0.000347 ± 3.5e-06
same,peptide microarray binding signal,[4]; [10],0.000577 ± 6.2e-06
AVTKAQKKDGKKR [H2B 17-29 A V T K A Q Kac K D G K Kac R],peptide microarray binding signal,"[1]; peptide region: H2B 17-29, peptide modifications: H2BK23ac H2BK28ac, binder concentration: 50 nM",0.00348 ± 0.00011
same,peptide microarray binding signal,"[1]; peptide region: H2B 17-29, peptide modifications: H2BK23ac H2BK28ac, binder concentration: 500 nM",0.00929 ± 0.00055
same,peptide microarray binding signal,"[2]; peptide region: H2B 17-29, peptide modifications: H2BK23ac H2BK28ac, binder concentration: 10 nM",0.00442 ± 0.00046
same,peptide microarray binding signal,"[2]; peptide region: H2B 17-29, peptide modifications: H2BK23ac H2BK28ac, binder concentration: 100 nM",0.00312 ± 0.00011
same,peptide microarray binding signal,[3]; [11],0.002 ± 0.00012
same,peptide microarray binding signal,[3]; [12],0.000799 ± 8.3e-06
same,peptide microarray binding signal,[4]; [11],0.000529 ± 1.3e-05
same,peptide microarray binding signal,[4]; [12],0.000634
AVTKAQKKDGKKR [H2B 17-29 A V T K A Q K K D G K Kac R],peptide microarray binding signal,"[1]; peptide region: H2B 17-29, peptide modifications: H2BK28ac, binder concentration: 50 nM",0.00194 ± 4.1e-05
same,peptide microarray binding signal,"[1]; peptide region: H2B 17-29, peptide modifications: H2BK28ac, binder concentration: 500 nM",0.00486 ± 0.00024
same,peptide microarray binding signal,"[2]; peptide region: H2B 17-29, peptide modifications: H2BK28ac, binder concentration: 10 nM",0.00209 ± 2.4e-05
same,peptide microarray binding signal,"[2]; peptide region: H2B 17-29, peptide modifications: H2BK28ac, binder concentration: 100 nM",0.00142 ± 1.5e-05
same,peptide microarray binding signal,[3]; [13],0.000396 ± 7e-06
same,peptide microarray binding signal,[3]; [14],0.000628 ± 6.7e-06
same,peptide microarray binding signal,[4]; [13],0.000166 ± 3.6e-06
same,peptide microarray binding signal,[4]; [14],0.000346 ± 3.8e-06
ARTKQTARKSTGG [H3 1-13 A R T Kac Q T A R Kme2 S T G G],peptide microarray binding signal,"[1]; peptide region: H3 1-13, peptide modifications: H3K4ac H3K9me2, binder concentration: 50 nM",0.00875 ± 0.0011
same,peptide microarray binding signal,"[1]; peptide region: H3 1-13, peptide modifications: H3K4ac H3K9me2, binder concentration: 500 nM",0.0157 ± 0.0031
same,peptide microarray binding signal,"[2]; peptide region: H3 1-13, peptide modifications: H3K4ac H3K9me2, binder concentration: 10 nM",0.0771 ± 0.0077
same,peptide microarray binding signal,"[2]; peptide region: H3 1-13, peptide modifications: H3K4ac H3K9me2, binder concentration: 100 nM",0.0944 ± 0.0071
same,peptide microarray binding signal,[3]; [15],0.00689 ± 0.0014
same,peptide microarray binding signal,[3]; [16],0.00702 ± 0.001
same,peptide microarray binding signal,[4]; [15],0.00331 ± 0.0003
same,peptide microarray binding signal,[4]; [16],0.00455 ± 0.00089
ARTKQTARKSTGG [H3 1-13 A R T Kme Q T A R Kac S T G G],peptide microarray binding signal,"[1]; peptide region: H3 1-13, peptide modifications: H3K4me1 H3K9ac, binder concentration: 50 nM",0.0172 ± 0.00082
same,peptide microarray binding signal,"[1]; peptide region: H3 1-13, peptide modifications: H3K4me1 H3K9ac, binder concentration: 500 nM",0.0329 ± 0.0029
same,peptide microarray binding signal,"[2]; peptide region: H3 1-13, peptide modifications: H3K4me1 H3K9ac, binder concentration: 10 nM",0.758 ± 0.07
same,peptide microarray binding signal,"[2]; peptide region: H3 1-13, peptide modifications: H3K4me1 H3K9ac, binder concentration: 100 nM",0.727 ± 0.11
same,peptide microarray binding signal,[3]; [17],0.27 ± 0.033
same,peptide microarray binding signal,[3]; [18],0.157 ± 0.018
same,peptide microarray binding signal,[4]; [17],0.00678 ± 0.00086
same,peptide microarray binding signal,[4]; [18],0.00634 ± 0.00026
ARTKQTARKSTGG [H3 1-13 A R T Kac Q T A R Kme S T G G],peptide microarray binding signal,"[1]; peptide region: H3 1-13, peptide modifications: H3K4ac H3K9me1, binder concentration: 50 nM",0.00809 ± 0.00079
same,peptide microarray binding signal,"[1]; peptide region: H3 1-13, peptide modifications: H3K4ac H3K9me1, binder concentration: 500 nM",0.0149 ± 0.0037
same,peptide microarray binding signal,"[2]; peptide region: H3 1-13, peptide modifications: H3K4ac H3K9me1, binder concentration: 10 nM",0.0703 ± 0.011
same,peptide microarray binding signal,"[2]; peptide region: H3 1-13, peptide modifications: H3K4ac H3K9me1, binder concentration: 100 nM",0.1 ± 0.035
same,peptide microarray binding signal,[3]; [19],0.00664 ± 0.0014
same,peptide microarray binding signal,[3]; [20],0.0205 ± 0.012
same,peptide microarray binding signal,[4]; [19],0.00574 ± 0.00077
same,peptide microarray binding signal,[4]; [20],0.00565 ± 0.00024
AVTKAQKKDGKKR [H2B 17-29 A V T K A Q K K D G Kac Kac R],peptide microarray binding signal,"[1]; peptide region: H2B 17-29, peptide modifications: H2BK27ac H2BK28ac, binder concentration: 50 nM",0.0047 ± 0.00043
same,peptide microarray binding signal,"[1]; peptide region: H2B 17-29, peptide modifications: H2BK27ac H2BK28ac, binder concentration: 500 nM",0.00386 ± 0.00024
same,peptide microarray binding signal,"[2]; peptide region: H2B 17-29, peptide modifications: H2BK27ac H2BK28ac, binder concentration: 10 nM",0.00418 ± 6.5e-05
same,peptide microarray binding signal,"[2]; peptide region: H2B 17-29, peptide modifications: H2BK27ac H2BK28ac, binder concentration: 100 nM",0.00276 ± 0.00023
same,peptide microarray binding signal,[3]; [21],0.00017 ± 5.6e-06
same,peptide microarray binding signal,[3]; [22],0.00114 ± 1.2e-05
same,peptide microarray binding signal,[4]; [21],0.000544 ± 3e-05
same,peptide microarray binding signal,[4]; [22],0.0011 ± 4e-05
ARTKQTARKSTGG [H3 1-13 A R T Kac Q Tph A R K S T G G],peptide microarray binding signal,"[1]; peptide region: H3 1-13, peptide modifications: H3K4ac H3T6ph, binder concentration: 50 nM",0.00693 ± 0.00026
same,peptide microarray binding signal,"[1]; peptide region: H3 1-13, peptide modifications: H3K4ac H3T6ph, binder concentration: 500 nM",0.0116 ± 0.0014
same,peptide microarray binding signal,"[2]; peptide region: H3 1-13, peptide modifications: H3K4ac H3T6ph, binder concentration: 10 nM",0.0574 ± 0.0059
same,peptide microarray binding signal,"[2]; peptide region: H3 1-13, peptide modifications: H3K4ac H3T6ph, binder concentration: 100 nM",0.0396 ± 0.0055
same,peptide microarray binding signal,[3]; [23],0.00242 ± 0.00029
same,peptide microarray binding signal,[3]; [24],0.00417 ± 0.00026
same,peptide microarray binding signal,[4]; [23],0.0013 ± 0.00014
same,peptide microarray binding signal,[4]; [24],0.000923 ± 9.6e-06
